SNCA expr inhib – Primary qHTS assay for inhibitors of alpha-synuclein gene (SNCA) expression; Potency, µM (top dose mostly 57.2 µM), for inactives: at the highest dose activity change, negative = inhibition, actives largely listed as inhibitors; AID 1671194, 2021; 0.17% of 140,000 active; HEK-293 SNCA-luciferase knock-in, luminescence, 24 h;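 also: potency is read from the fitted curve at half-maximal effect; plate controls were DMSO cells for no effect and cell-free wells for full effect; nearly all actives have a fitted effect of over 45% in size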
HEK293 viab – GF-AFC viability counterscreen for inhibitors of alpha-synuclein gene (SNCA) expression. HEK-293-SNCA-luc viability, GF-AFC fluorescence, 24 h. Potency, µM (series often up to 57.1 µM), for the others: at the top dose activity change, negative = cytotoxicity, actives largely listed as cytotoxic. 0.12% of 150,000 active. AID 1671193, 2021;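 also: potency is read from the fitted curve at half-maximal effect; 0% = DMSO-treated cells and -100% = medium-only wells without cells; nearly all actives have a fitted effect of over 30% in size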
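HEK-293-SNCA-luc cells (1500/well) plated 24 h, then exposed 24 h to a dilution series; GF-AFC added 30 min at 37C, fluorescence 405/540 nm; normalised to medium-only and DMSO wells, Hill fit.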
FLuc inh – Firefly luciferase inhibition profiling of diverse chemical library using quantitative high-throughput screening | Luciferin 4-monooxygenase (Photinus pyralis), P08659 | purified P. pyralis luciferase, luminescence, biochemical | Potency, µM (top dose mostly 115 µM), usual class: inhibitors | 2.5% of 76,000 active | AID 1347043, 2019; also: potency is read from the fitted curve at half-maximal effect; nearly all actives have a fitted effect of over 65% in size
Target sequence (P08659 whole entry, looked up): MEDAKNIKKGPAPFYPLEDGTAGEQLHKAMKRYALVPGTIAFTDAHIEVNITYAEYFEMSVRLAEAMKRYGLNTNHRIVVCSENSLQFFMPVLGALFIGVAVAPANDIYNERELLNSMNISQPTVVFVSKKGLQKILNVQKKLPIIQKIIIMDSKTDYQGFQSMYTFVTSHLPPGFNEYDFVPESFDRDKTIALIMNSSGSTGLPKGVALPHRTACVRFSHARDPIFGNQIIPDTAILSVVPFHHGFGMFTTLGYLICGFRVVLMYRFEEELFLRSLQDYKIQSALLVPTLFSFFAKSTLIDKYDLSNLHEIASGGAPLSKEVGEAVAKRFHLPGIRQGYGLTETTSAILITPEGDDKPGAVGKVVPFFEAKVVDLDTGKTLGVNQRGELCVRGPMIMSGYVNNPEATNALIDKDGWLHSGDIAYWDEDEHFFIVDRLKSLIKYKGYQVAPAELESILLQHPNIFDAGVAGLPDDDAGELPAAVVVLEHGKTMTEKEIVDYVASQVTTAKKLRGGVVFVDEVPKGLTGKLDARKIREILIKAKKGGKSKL
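Luminescence read by CCD imaging after purified firefly luciferase (10nM final) was added to substrate buffer holding 10uM D-luciferin and 10uM ATP, pH 7.5, pre-dosed with compound.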
IP6K1 inhibitor – Primary qHTS assay for small molecule inhibitors of Inositol hexaphosphate kinase 1 (IP6K1). activity change, % (series mostly up to about 58 µM). IP6K1 kinase, ADP-Glo luminescence, 2 h; hits give low values. Inositol hexakisphosphate kinase 1 (Homo sapiens), Q92551. 0.81% of 140,000 active. AID 1645851, 2021; in the data active = activity change below about -25%
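ADP-Glo luminescence measures ADP made by human IP6K1 during a 2 h RT reaction with ATP/IP6 (mix at 1.3 mM/130 uM); top library doses 57.5 and 19.1 uM final.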
HEK cytotox – Cytotoxic Profiling in HEK 293 Cell Line of Diverse Libraries Using Quantitative High-Throughput Screening; 6.6% of 94,000 active; HEK 293 viability, ATP luminescence (CellTiter-Glo), 48-72 h; AID 1345083, 2018; Potency, µM (titrated, usually from 115 µM), without a hit: top-dose activity change, negative = cytotoxicity, usual class: inhibitors; also: potency is read from the fitted curve at half-maximal effect; nearly all actives have a fitted effect of over 60% in size
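Viability of HEK 293 cells, plated at 250 cells/well, was judged by cellular ATP after compound treatment for 48 or 72 hr. Luminescence was imaged 10 min after CellTiter-Glo addition at room temperature.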
NIH3T3 tox – Cytotoxic Profiling in NIH 3T3 Cell Line of Diverse Libraries Using Quantitative High-Throughput Screening. NIH 3T3 viability, CellTiter-Glo ATP luminescence, 48-72 h. AID 1345082, 2018. Potency, µM (highest dose often 96.7 µM), inactives show at the top dose activity change, negative = cytotoxicity, actives largely listed as inhibitors. 4.3% of 94,000 active; also: potency is read from the fitted curve at half-maximal effect; nearly all actives have a fitted effect of over 55% in size
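Viability of NIH 3T3 cells after 48 or 72 hr compound treatment at 37 °C was assessed by CellTiter-Glo, with luminescence imaged following a 10 min room-temperature step.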
Active calls of the source: *; i = inactive; ? = inconclusive; . = not tested or not shown; [ ] = another dose, or the depositor's remark. An excerpt weighted towards active compounds, which were near 7.3% of everything screened. Unless noted, calls follow the shape of the dose curve; as a rule, active = well fitted curve in the direction sought with a large enough effect; inconclusive = small, poorly fitted or top-dose-only effect, or another doubt; inactive = no such curve, though single readings can be large; an effect the other way counts as inactive or inconclusive. Unless noted, % is scaled to controls: 0 for no effect and ±100 for the full control effect.

SMILES	SNCA expr inhib	HEK293 viab	FLuc inh	IP6K1 inhibitor	HEK cytotox	NIH3T3 tox
O=C(NC1CCCN(c2cc(-c3ccccc3)[nH]n2)C1)c1ccc2cc[nH]c2c1 (configuration not stated)	12.2%	?	14.1µM*	11.8	?	?
Cc1ccc2c(n1)N(C)[C@H](CO)CCN(Cc1ccccc1Cl)C2	0.3%[87.6 µM]	-0.6%[87.6 µM]	i	3.9	?	?
COc1ccccc1-c1ccc2ncc(Nc3ccccc3)n2n1	-16.3%[87.6 µM]	1.0%[87.6 µM]	i	10.4	?	?
Cc1cc(-c2ccnc(-c3nnc(C)n3-c3ccccc3)c2)ccn1	?	-12.7%[87.6 µM]	i	7.4	44.7µM*	25.1µM*
O=[S+]([O-])(Nc1ccccc1)c1ccc2c(c1)OCCN(Cc1ccc(F)cn1)C2	-15.4%[87.6 µM]	-6.1%[87.6 µM]	i	-0.5	?	?
O=C(c1cccc(F)c1)N1CCC(Cc2nc(-c3cnccn3)no2)CC1	-22.9%	-3.9%	i	15.3	-22.8%	-19.7%
Cc1cccc(-c2noc([C@@H]3Cc4nc[nH]c4CN3C(=O)COCC(=O)O)n2)c1	?	5.3%[87.6 µM]	56.2µM*	18.6	-7.6%[172 µM]	-27.7%[174 µM]
O=C(CNC(=O)c1cccc(-c2ccc(C(F)(F)F)cc2)c1)NCc1cccs1	-3.3%	9.0%[12.5 µM]	.	-0.8	39.8µM*	?
COc1cc2ncnc(Nc3ccc(F)c(Cl)c3)c2cc1NC(=O)/C=C/CN1CCCCC1	.	23.8µM*	.	2.2	.	.
CC1=C[C@@H](CN(C)CCO)[C@H](C(C)C)C[C@H]1Cc1nnc(-c2ccc(N(C)C)cc2)o1	-11.8%[87.6 µM]	?	i	-2.4	63.1µM*	39.8µM*
COCCNc1nc(-c2c(C)noc2C)cc2cc(CO)oc12	64.4%[87.6 µM]	-12.2%[87.6 µM]	i	18.4	-14.6%[172 µM]	?
COc1cccc(CCNC(=O)c2cc(-c3ccccc3C(F)(F)F)nc3c2cnn3C)c1	.	.	.	13.1	?	?
Cc1ccnn1CC(=O)N1CCOc2c(O)cc(-c3cccc(Cl)c3)cc2C1	4.5%	-0.8%	i	-2.1	?	?
O=C(NCC(F)(F)F)c1cn2cc(-c3cccc(C(F)(F)F)c3)sc2n1	0.5%	-10.9%	.	-0.5	?	?
COc1ccc(Cn2c(C3CCN(C(=O)c4ccc(C(C)(C)C)cc4)CC3)n[nH]c2=O)cc1	9.1%	1.7%	i	9.1	?	?
Cc1cccc(-n2nc(-c3c(C)nc4scc(CC(=O)NC5CC5)n4c3=O)cc2C)c1	-4.6%	?	i	13.3	-5.6%	-19.2%
COc1cc(OC)cc(OCc2nc3c(n2Cc2ccccc2)C(=O)N(Cc2cccc(Cl)c2)CCN3)c1	-17.6%	?	i	-6.3	39.8µM*	22.4µM*
CCc1cccc(NC(=O)CC2CCCN(c3cnn(CC4CC4)c(=O)c3)C2)c1 (configuration not stated)	1.5%	-9.2%	i	29.8	?	39.8µM*
CCc1ccc(-n2nc(CO)c(C(=O)NCc3ccccn3)n2)cc1	40.9%	-15.6%	.	26.0	.	.
CCCCCN1CCCCC12Cc1ccccc1CNC2=O (configuration not stated)	2.0%[87.6 µM]	-8.7%[87.6 µM]	.	-11.6	-7.1%[172 µM]	i
